“And” between values parts separate entries of the source, which are not always exact repeats. Identical values can stand only once. Compounds without any hit were thinned out: in the full panel of roughly 83,000, 20% have a hit.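 Treatment: one concentration, 48 hours, 96-well format. Scoring: percent growth, with anything below 10 considered active.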 A number with no mark means an inactive call. The source made the active and inactive calls.
Tested on: MDA-MB-468 breast
Assay: NCI-60 one-dose screen, 48 h (100 = growth as untreated, 0 = no growth, -100 = all killed)
Details: 10 µM unless noted

SMILES	growth
O=S(=O)(NCCCNc1nccc(-c2c(-c3ccc(F)c(O)c3)nc3occn23)n1)c1ccccc1	94.8%
NC(=O)c1c(OCc2c(F)cc(Br)cc2F)nsc1NC(=O)NCCCCN1CCCC1	-57.8% (active)
O=C(/C=C/c1c(Cl)nc2sccn12)c1nccs1	75.7%
NC(=S)N/N=C/c1ccc(N)cc1	106%
COc1cc(/C=C/C(=O)c2c(C)nc3ccccc3c2/C=C/c2ccc(C)cc2)cc(OC)c1OC	18.9%
Cc1cc(C(C)(C)c2cc(C)c(O)c(CN(C)C)c2)cc(CN(C)C)c1O	67.7%
Cc1cc(C)n(C(=O)c2sc(=S)n(-c3ccccc3)c2N=Nc2c(N)n[nH]c2N)n1	112%
Oc1[nH]c2ccc(Cl)cc2c1/C=c1/ccc2c(c1)N=C(c1cc(F)cc(F)c1)N=2	53%
[2H]c1nc(=Nc2cc(NC(=O)C=C)c(N(C)CCN(C)C)cc2OC)[nH]c(-c2cn(C([2H])([2H])[2H])c3ccccc23)c1[2H]	-9.46% (active)
CCCCCCCCOC(=O)c1c(C)[nH]c(/C=C2\N=C(c3ccc[nH]3)C=C2OC)c1C	-25.7% (active)
O=C(/C=C/c1cccc(O)c1)c1cccc(-n2cc(-c3ccccc3)[nH]c2=O)c1	73.4%
CCN1CCN(CC(=O)Nc2ccc(-c3cn4c(n3)sc3cc(Oc5ccnc(C(=O)NC)c5)ccc34)cc2)CC1	74.4%
Oc1ccc(/C=N/NC(=S)Nc2ccccc2)nc1	-37.7% (active)
CCn1cc(/C=C2\Oc3cc(OCC#N)ccc3C2=O)c2cc(OC)ccc21	20%
Oc1ccc(Cl)cc1-c1cc(-c2ccc(F)cc2)n[nH]1	-0.461% (active)
O=C1/C(=C/c2ccc(Cl)cc2)COc2ccc(O)cc21	85.1%
Cc1ccc(NC(=O)/C=N/O)cc1C	62.4%
CCCCCCCCCCCCc1ccc(C(=O)/C=C/C(=O)O)cc1	-9.53% (active)
COc1cc2c(c(OC)c1O)C(=O)C(OC)C(c1ccc(O)c(O)c1)O2 (stereo unspecified)	7.99% (active)
CN(Cc1ccccc1)c1ccc(SC#N)cc1	84.2%
O=C1Nc2cc(OC(F)(F)F)ccc2Oc2ccc(-c3ccnc(N4CCNCC4)c3)cc21	-79.4% (active)

SMILES	growth
C=CN(C(=O)N1CCN(c2cc3c(cc2F)c(=O)c(C(=O)O)cn3C2CC2)CC1)c1nc(-c2ccc(Cl)cc2)cs1	76.3%
Cn1c2ccccc2c2c3[nH]c(=O)[nH]c(=O)c3c3c4ccccc4n(C)c3c21	32.4%
CC1CCCC(=O)O1 (stereo unspecified)	97.4% and 97.3%
Cc1ccc(-c2nc(N3CCN(CC(=O)Nc4ccc(Cl)cc4)CC3)c3ccccc3n2)cc1	93.3%
CCN1CCN(CC(=O)Nc2nc3ccc(NCc4ccc(C)cc4)cc3s2)CC1	68.2%
NC(CCCC(N)C(=O)c1ccccc1)C(=O)O (stereo unspecified)	113%
O=C1CC2(CCOCC2)Oc2ncccc21	30.4%
CCC1=C(c2ccc(OC)cc2)C(C)(C)Oc2cc(O)c(CN3CCCC3)cc21	69.5%
COc1ccc(-c2nc(SC(C)C)nc(NNC(N)=S)c2C#N)cc1	21.2%
O=c1cc(CSc2nnc(SCc3cc(=O)oc4c3ccc3ccccc34)o2)c2ccc3ccccc3c2o1	110%
CNC(=O)c1cc(Oc2ccc(NC(=O)c3nc(S(C)(=O)=O)sc3-c3ccc(F)cc3)cc2)ccn1	-4.37% (active)
COc1ccc(C2=Nn3c(NN)nnc3SC2)cc1	106%
C/C(=C\c1csc(C)n1)[C@@H]1C[C@@H]2O[C@]2(C)CCC[C@H](C)[C@H](O)[C@@H](C)C(=O)C(C)(C)[C@@H](O)CC(=O)N1	22.4%
O=CN1N=C(c2ccc(Nc3ccnc4cc(Cl)ccc34)cc2)CC1c1ccccc1 (stereo unspecified)	3.07% (active)
Clc1ccc(Nc2ncc(Cc3cccc(Cl)c3Cl)s2)cc1	99.4%
O=C1[C@H]2Cc3c([nH]c4ccccc34)[C@@H](c3c(Cl)cccc3Cl)N2C(=O)CN1C1CCN(CC2CCCCC2)CC1	80.5%
C#C[C@@]1(O)[C@@H](CO)O[C@@H](n2cc(-c3ccco3)c3c(N)ncnc32)[C@@H]1O	49.5%
COc1cc(/C(C#N)=C/c2ccc3c(c2OC)OCO3)cc2c1OCO2	9.19% (active)
O=C(NCCCNc1cc(-c2cn(-c3ccccc3)nc2-c2cccc(O)c2)ccn1)Nc1ccc(F)cc1	-19.4% (active)
O=S(=O)(Nc1cc(Sc2cccc3cccnc23)c(O)c2ccccc12)c1ccccc1	-42.6% (active)
CCn1c(-c2nonc2N)nc2c(C#CC(C)(C)O)ncc(OC[C@H]3CCCNC3)c21	31.5%

SMILES	growth
CCCCCCCCCCCCCCCC1=NCCN1	-32.9% (active)
Fc1ccc2[nH]cc(-c3nonc3-c3c[nH]c4ccc(Br)cc34)c2c1	44.3%
O=c1c2ccccc2[nH]n1Cc1ccc2c(c1)OCO2	94.5%
COc1cc(/C=C2\CCC/C(=C\c3cc(CN4CCCC4)c(O)c(OC)c3)C2=O)cc(CN2CCCC2)c1O	67.2%
Cc1ccc(CNc2ccc3nc(CCC(C)C)[nH]c3c2)cc1	78.3%
COc1ccc(-c2nc(C(Cl)Cl)nc3cc(-c4ccccc4)nn23)cc1	-55.8% (active)
O=C(CCl)Nc1ccc(NC(=O)c2cc(Cl)ccc2O)c(Cl)c1	79.7%
N#Cc1ccc(O)c(C2=NCC(c3ccc(-c4ccccc4)cc3)O2)c1 (stereo unspecified)	26.9%
CCOC(=O)c1sc(NC(=O)CN2CCC(Cc3ccccc3)CC2)nc1C	98.5%
CCCCCc1ccc(S(=O)(=O)Nc2cccc(-c3csc(NCCN4CCN(C)CC4)n3)c2)cc1	87.3%
COc1cc2nc(Cl)nc(Nc3cccc(C4=Nc5c(N)nc(N)nc5NC(c5ccc6c(c5)OCO6)C4)c3)c2cc1OC (stereo unspecified)	81.7%
CN(C)CCCOc1cccc(NC2=C(Cl)C(=O)C(Nc3cccc(OCCCN(C)C)c3)=C(Cl)C2=O)c1	-57.3% (active)
C=C(C)[C@@H]1CC[C@]2(COCCC#N)CC[C@]3(C)[C@H](CC[C@@H]4[C@@]5(C)Cc6c([nH]c7ccccc67)C(C)(C)[C@@H]5CC[C@]43C)[C@@H]12	115%
O=C(N/N=C\c1ccc(Cl)cc1)c1ccc2nc(-c3ccc(Br)cc3)[nH]c2c1	-34.9% (active)
CC(C)(C)c1cc(-c2nc3ccc(N4CCN(CCO)CC4)cc3[nH]2)cc(C(C)(C)C)c1O	52.7%
Cn1c(/C=C(\C#N)c2cccc(C(F)(F)F)c2)nc2c(N3CCOCC3)nc(Cl)nc21	-40.3% (active)
CNCCn1c(=O)c2cc(OC)c(OC)cc2c2ccc3cc4c(cc3c21)OCO4	-53.9% (active)
COc1cc(/C=C/c2cc(/C=C/c3ccc(O)c(OC)c3)n(-c3ccccc3)c(=O)n2)ccc1O	63%
CCN(CC)CCN1C(=O)c2c(c3c4ccccc4[nH]c3c3[nH]c4ccccc4c23)C1=O	89.2%
CO/C=C/C(=O)c1cc2cnc3c(=N)cc(NC(=O)C(C)C)c([nH]1)c23	-54.9% (active)
O=C(NCCCNC(=O)OCc1ccc2cccc(O)c2n1)OCc1ccc2cccc(O)c2n1	11.3%

SMILES	growth
O=C(O)/C(=C\c1ccc(Cl)cc1)c1ccc(Cl)cc1	78.9%
COc1ccc(/C=C\C(=O)/C=C/c2ccc(OC)cc2)cc1	18.7%
COc1ccc(Cl)cc1C(=O)Nc1nc2ccc(Cl)cc2s1	76.7%
COc1cc(-c2nn(-c3ccc(NC(=O)c4ccc(Cl)c(Cl)c4)cc3)cc2-c2ccncc2)ccc1Cl	78.3%
O=C(CCc1nnco1)c1nc2ccc([N+](=O)[O-])cc2[nH]1	113%
O=[N+]([O-])c1cc2c(ccc3occc32)o1	-8.85% (active)
COc1ccc(/C(=N\N=C(N)N)c2ccc(Cl)cc2)cc1OC	52.8%
Cc1ccc(C)c2c1sc1nc3nc4sc5ccccc5n4c(=N)c3c(=O)n12	88.7%
Cc1cccc(NCc2cn(-c3ccc(C(=O)O)cc3)nc2-c2ccc(C(=O)O)cc2)n1	101%
C#C[C@]1(O)CC[C@H]2[C@@H]3CC=C4c5sc(Nc6nc(C)cc(OC)n6)nc5CC[C@]4(C)[C@H]3CC[C@@]21C	63.1%
O=C(O)CCCN1C(=O)/C(=C/c2cn(-c3ccccc3)nc2-c2ccc([N+](=O)[O-])cc2)SC1=S	73.5%
COc1ccc(/C=C2\CCCC3=C2N=C2SC=NN2C3c2ccc(OC)c(OC)c2)cc1OC (stereo unspecified)	14.5%
O=C1c2c[n+](Cc3ccccc3)ccc2-c2nc3ccccc3c3ccnc1c23	-59.2% (active)
COc1ccc(NS(=O)(=O)c2ccc(C)cc2)c([N+](=O)[O-])c1	86.6%
ClC(Cl)c1nc(-c2ccco2)n2nc(-c3ccccc3)cc2n1	-54.2% (active)
CCCCCCCCCCCC1=NC(C)(C)CN1C(C)C	-1.36% (active)
COc1ccc(Br)c2c1C(=O)CC2	107%
S=C(Nc1ccc(-c2nc(N3CCOCC3)c3cccn3n2)cc1)Nc1cccnc1	34.8%
